From PubChem BioAssay
MCF10A rereplic = DNA re-replication induction in MCF 10a cells. MCF 10A DNA re-replication, Hoechst nuclear intensity, 48 h. Potency, µM (doses to about 46.1 µM), without a hit: at the top dose activity, positive = re-replication, most hits filed as activators. 2.9% of 350,000 active. AID 624296; further: potency means the concentration at half of the fitted maximal effect; % of control where 0% means no effect; nearly all actives have a fitted effect of over 50% in size
Chronic BCR inh = chronic active BCR signaling inhibition; ABC-DLBCL IkBa-CBG/CBR reporter, luminescence ratio, 4 h; Potency, µM (top dose mostly 46.1 µM), for the others: at the top dose activity change, negative = inhibition, most hits filed as inhibitors; 0.05% of 340,000 active; active means well fitted inhibition curve with a large enough effect in the signal ratio, with a control signal flat, not every such curve was filed as active; inconclusive means small, poorly fitted or top-dose-only effect, or effect the other way, or a change in a side signal; the % refers to the signal ratio;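 further: potency means the concentration at half of the fitted maximal effect; plate controls were basal doxycycline-induced cells for no effect and cells given 10 µM MG132 for full effect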
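Compounds up to 46 uM were incubated four hours with TMD8 cells whose green CBG68 luciferase is fused to IkappaBalpha; red CBR luminescence normalised the signal, and concentration-effect curves were fitted to fusion, red and ratio data.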
TDP1 cell noCPT = qHTS for Inhibitors of human tyrosyl-DNA phosphodiesterase 1 (TDP1): qHTS in cells in absence of CPT; 15% of 420,000 active; AID 686978, 2013; Potency, µM (titrated, usually from 46.2 µM), without a hit: top-dose activity change, negative = growth inhibition, usual class: inhibitors; DT40 Tdp1-/- hTDP1 cells, no CPT, ATP luminescence, 48 h; further: potency means the concentration at half of the fitted maximal effect; on the % scale 0 is the no-effect control and ±100 the full control effect; nearly all actives have a fitted effect of over 55% in size
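Chicken DT40 Tdp1-/- cells complemented with human TDP1, screened without camptothecin (DMSO vehicle only), 400 cells/well. Compounds pin-transferred, cells incubated at 37 °C for at least 48 hr. Growth read as ATP-dependent luminescence (CellTiter-Glo, 30 min at RT).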
DT40 TDP1 CPT = growth inhibition of DT40 Tdp1-/-;hTDP1 cells with camptothecin (screen for TDP1 inhibitors). Potency, µM (series often up to 46.2 µM), for inactives: top-dose activity change, negative = growth inhibition, hits mostly inhibitors. chicken DT40 Tdp1-/-;hTDP1 cells + 20 nM CPT, ATP luminescence, 48 h. AID 686979. 12% of 420,000 active; further: potency means the concentration at half of the fitted maximal effect; on the % scale 0 is the no-effect control and ±100 the full control effect; nearly all actives have a fitted effect of over 55% in size
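Chicken DT40 Tdp1-/- cells complemented with human TDP1, 400 cells/well, exposed to compounds plus 20 nM camptothecin for at least 48 h at 37 C; viability read as ATP content by CellTiter-Glo luminescence.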
IL1B secr inh = inflammasome signaling inhibition, IL-1 beta readout | THP-1 LPS/ATP IL-1B secretion, AlphaLISA, 16 h; hits give low values | activity change, % at 57.5 µM | 4.7% of 360,000 active | AID 743279; in the data active means activity change below about -50%; inconclusive means mostly about -30% to -49%; further: on the % scale 0 is the no-effect control and ±100 the full control effect
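Secreted IL-1B measured by AlphaLISA bead assay after 16 h compound exposure of THP-1 cells; compounds (final up to 57.5 uM) added 1 h before LPS (250 ng/mL) and ATP (1.25 mM) stimulation; lower signal means less secretion.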
SW480 rereplic = inducers of DNA re-replication in SW480 colon cancer cells; SW480 DNA re-replication, Hoechst DNA content imaging, 48 h; Potency, µM (series often up to 46.1 µM), without a hit: at the top dose re-replication activation, usual class: activators; 1.8% of 340,000 active; AID 624297; further: potency means the concentration at half of the fitted maximal effect; % of control where 0% means no effect; nearly all actives have a fitted effect of over 55% in size
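250 cells/well; 23 nL cpd via pin tool; 48 hr, 37 C, 5% CO2; Hoechst 40 min; imager read of total nuclear intensity, ex 405/em 500-530 nm.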
* marks the source's active call; other numbers are inactive results. Compounds with a hit are over-represented: about 19% of the library has one in this group of screens. Unless noted, the call rests on the fitted dose curve; in most records, active means well fitted curve in the direction sought with a large enough effect; inconclusive means small, poorly fitted or top-dose-only effect, or another doubt; inactive means no such curve, though single readings can be large; an effect the other way counts as inactive or inconclusive.

For CN(C(=O)c1cc2c(=O)oc3ccccc3c2s1)c1ccc(F)cc1 the results were TDP1 cell noCPT -19% and DT40 TDP1 CPT -3%.
For Cc1ccc(NC(=O)CN(C)C(=O)c2cccc(S(=O)(=O)NCc3ccco3)c2)cc1 the results were MCF10A rereplic 6%, Chronic BCR inh -1%, TDP1 cell noCPT 2%, DT40 TDP1 CPT 10%, IL1B secr inh 6 and SW480 rereplic -5%.
`Cn1cc(CN2CCC(n3nccc3NC(=O)c3ccccc3Cl)CC2)c2ccccc21` gave MCF10A rereplic inconclusive, Chronic BCR inh inconclusive, TDP1 cell noCPT inconclusive, DT40 TDP1 CPT -78%, IL1B secr inh -82* and SW480 rereplic inconclusive.
`COC(=O)C[C@H]1c2ccccc2S(=O)(=O)N1c1ccc(N(C)C)cc1` gave TDP1 cell noCPT 10µM* and DT40 TDP1 CPT inconclusive.
`CCOC(=O)C(Cc1nc(OCc2ccccc2)cc(OCc2ccccc2)n1)=NO` gave MCF10A rereplic 21µM*, TDP1 cell noCPT inconclusive, DT40 TDP1 CPT inconclusive, IL1B secr inh -7 and SW480 rereplic 12%.
Screening CC(C)=CCN1CCN(Cc2cnc(-c3ccccc3)s2)CC1CCO (centres undefined) returned MCF10A rereplic 18%, Chronic BCR inh -2%, TDP1 cell noCPT inconclusive, DT40 TDP1 CPT 26µM*, IL1B secr inh -12 and SW480 rereplic -24%.
`CCc1nnc(NC(=O)c2nc(S(C)(=O)=O)ncc2Cl)s1` gave TDP1 cell noCPT 9.2µM* and DT40 TDP1 CPT 5.8µM*.
Screening O=C(CSc1nnc(NC(=O)C2CC2)s1)Nc1ccc(F)cc1F returned MCF10A rereplic -1%, Chronic BCR inh -2%, TDP1 cell noCPT 3%, DT40 TDP1 CPT -2%, IL1B secr inh -15 and SW480 rereplic 0%.
O=C1CSC(=S)N1N=Cc1ccc(Cl)s1 was read as MCF10A rereplic 24%, TDP1 cell noCPT -25%, DT40 TDP1 CPT inconclusive, IL1B secr inh -2 and SW480 rereplic 0%.
Screening Cc1ccc(S(=O)(=O)NC(CC(C)C)C(=O)NCC(c2ccco2)N2CCCCC2)cc1 (centres undefined) returned MCF10A rereplic 28%, Chronic BCR inh 1%, TDP1 cell noCPT inconclusive, DT40 TDP1 CPT 23µM*, IL1B secr inh -13 and SW480 rereplic -10%.
`COc1cccc(C(=O)C2CCCN(C(=O)c3ccc(C#CC(C)(C)O)cc3)C2)c1` (centres undefined) gave MCF10A rereplic -14%, Chronic BCR inh -13%, TDP1 cell noCPT 15µM*, DT40 TDP1 CPT 18µM*, IL1B secr inh -1 and SW480 rereplic inconclusive.
For COC(=O)c1ccc(S(=O)(=O)NCCSc2nnc3c4ccccc4n(C)c3n2)cc1 the results were MCF10A rereplic 3%, Chronic BCR inh 1%, TDP1 cell noCPT 15µM*, DT40 TDP1 CPT inconclusive, IL1B secr inh 11 and SW480 rereplic -9%.
CCc1ccc2nc(N=C(N)N)nc(C)c2c1 was read as MCF10A rereplic 11%, Chronic BCR inh inconclusive, TDP1 cell noCPT 7.3µM*, DT40 TDP1 CPT 10µM*, IL1B secr inh -91* and SW480 rereplic -1%.
Screening COc1cccc(N2CCN(CC(=O)Nc3ccc(S(=O)(=O)N4CCCCCC4)cc3)CC2)c1 returned MCF10A rereplic 12%, Chronic BCR inh -1%, TDP1 cell noCPT 13µM*, DT40 TDP1 CPT inconclusive, IL1B secr inh 39 and SW480 rereplic 4%.
Screening CCOc1ccc(N2CC(C(=O)Nc3nnc(C4CCCCC4)s3)CC2=O)cc1 (centres undefined) returned MCF10A rereplic 0%, Chronic BCR inh 7%, TDP1 cell noCPT inconclusive, DT40 TDP1 CPT inconclusive, IL1B secr inh 19 and SW480 rereplic -1%.
CCn1cc(C(=O)NCc2ccc(Cl)cc2)c(=O)c2cc(S(=O)(=O)N(C)C)ccc21 was read as MCF10A rereplic inconclusive, Chronic BCR inh -5%, TDP1 cell noCPT 21µM*, DT40 TDP1 CPT inconclusive, IL1B secr inh -69* and SW480 rereplic inconclusive.
`O=C(c1ccc(F)c(F)c1)N1CCOc2ccc(CN3CCN(CCO)CC3)cc2C1` gave TDP1 cell noCPT -11% and DT40 TDP1 CPT 22%.
Fc1cccc(Cc2c(-c3cccc(Cl)c3)nc3ccc(Cl)cn23)c1 was read as TDP1 cell noCPT inconclusive, DT40 TDP1 CPT inconclusive and IL1B secr inh 31.
Screening Cc1ccc(/C=N/Nc2ncc(Cl)cc2Cl)s1 returned MCF10A rereplic -2%, Chronic BCR inh -9%, TDP1 cell noCPT inconclusive, DT40 TDP1 CPT inconclusive, IL1B secr inh -2 and SW480 rereplic 5.8µM*.
`Cc1c(C(=O)O)cnc2c([N+](=O)[O-])cnn12` gave MCF10A rereplic -4%, Chronic BCR inh -1%, TDP1 cell noCPT 18µM*, DT40 TDP1 CPT 10µM*, IL1B secr inh 27 and SW480 rereplic -32%.
`Cc1ccc(CN2CCc3nc(N4CCN(c5ccccc5F)CC4)ncc3C2)s1` gave TDP1 cell noCPT 1% and DT40 TDP1 CPT -9%.
`COC(=O)c1ccccc1NC(=O)CCC(=O)N1CC(C)Sc2ccccc21` (centres undefined) gave TDP1 cell noCPT 15µM* and DT40 TDP1 CPT 16µM*.
Screening COC(=O)c1ccc(OCC2c3cc(OC)c(OC)cc3CCN2C(=O)Cc2ccc(OC)c(OC)c2)cc1 (centres undefined) returned Chronic BCR inh inconclusive, TDP1 cell noCPT inconclusive and DT40 TDP1 CPT 23µM*.
Screening COc1ccc(Cn2ccnc2)cc1Br returned MCF10A rereplic 6%, TDP1 cell noCPT -15%, DT40 TDP1 CPT -1%, IL1B secr inh -6 and SW480 rereplic -4%.
